Measurements: PubChem BioAssay

Test: resazurin metabolic signal in HepG2 cells – cell-based, resazurin fluorescence, 24 h, PK04 Diversity Set, profiling panel (AID 1172); further: test concentration not given here
Conditions: HepG2 viability, higher = more signal

| Compound | z-score |
| --- | --- |
| CC(C)OC(=O)C=C1C[C@@H](c2ccc(C#N)cc2)O[C@@H](c2ccc(C#N)cc2)O1 | -0.389 |
| CO[C@@H]1COC(=O)CC=C[C@@H](C)COC(=O)[C@H](COCc2ccccc2)NC(=O)CC=C[C@H]1C | -0.466 |
| CO[C@@H]1COC(=O)CC=C[C@@H](C)[C@@H]2C=C[C@H](O)[C@@H](COC(=O)CCC[C@H]1C)O2 | 0.696 |
| O=C1[C@H]2[C@H]3[C@H](O)[C@H](O)CC(=NO[C@@H]4O[C@H](CO)[C@@H](O)[C@H](O)[C@H]4O)[C@H]3CC[C@H]2C(=O)N1Cc1ccc2c(c1)OCO2 | 0.777 |
| C=CC[C@@H]1C=C[C@H](ON=Cc2ccc(C(=O)N3[C@H](c4ccc(C)cc4)[C@@H](C)CC[C@H]3C(=O)OC)cc2)[C@@H](CO)O1 | 0.456 |
| COCCOC(=O)N1C(=O)[C@@]2(c3cc(C#Cc4ccc(OC)cc4)ccc31)[C@H](c1ccc(O)cc1)N1[C@H](c3ccccc3)[C@H](c3ccccc3)OC(=O)[C@H]1[C@@H]2C(N)=O | -0.422 |
| CC(C)(C)N1CC=CC23O[C@@H]4C=CCCOC(=O)C4[C@H]2C(=O)N(CCCCCO)[C@@H]3C1=O (stereo partly specified) | -0.214 |
| COCCOC(=O)N1C(=O)[C@@]2(c3cc(C#Cc4ccc(OC)cc4)ccc31)[C@H](C(=O)N1CCN(c3ncccn3)CC1)[C@H]1C(=O)O[C@H](c3ccccc3)[C@H](c3ccccc3)N1[C@@H]2c1ccc(OCCO)cc1 | 0.254 |
| COC(=O)[C@@H]1CC[C@H](C)[C@@H](c2ccc(C)cc2)N1C(=O)c1ccc(C=NOC(C)CN2CCCCc3nc(C)c(C)cc32)cc1 (stereo partly specified) | 1.03 |
| CC(C)CON=C1[C@H]2CCn3c(=O)n(-c4ccccc4)c(=O)n3[C@H]2[C@H](O)[C@@H]2O[C@H]12 | -0.771 |
| COCC(=C=CC[C@@H](O)c1ccccc1OCCO)CCO | 0.721 |
| O=C1O[C@@H](c2ccccc2)[C@@H](c2ccccc2)N2[C@@H](c3ccc(OCCO)cc3)[C@]3(C(=O)Nc4ccc(C#CCCO)cc43)[C@@H](C(=O)N3CCCCCCC3)[C@H]12 | 0.0125 |
| C#C[C@@H]1Oc2ccccc2S(=O)(=O)N2CCC[C@H]12 | -0.768 |
| CCCC[C@H]1OB(O)C[C@H]2C1=C(C)C[C@H]1C(=O)N(C)C(=O)[C@H]12 | -0.539 |
| O=C1[C@H]2[C@H]3[C@H](O)[C@H](O)CC(=NOC[C@@H](O)COCc4ccco4)[C@H]3CC[C@H]2C(=O)N1c1cccc(Oc2ccccc2)c1 | 0.957 |
| CC(C)[C@H](NC(=O)OC(C)(C)C)[C@@H](O)CC(=O)OC(C)(C)C | -0.811 |
| CO[C@H]1COC(=O)CC=C[C@H](C)[C@@H](NS(=O)(=O)c2ccc(C)cc2)COC(=O)CC=C[C@@H]1C | 0.55 |
| CCOC(=O)CCN1C(=O)[C@H]2[C@H]3[C@H](O)[C@H](O)CC(=O)[C@H]3CC[C@H]2C1=O | -0.228 |

| Compound | z-score |
| --- | --- |
| NC(=O)NCC#Cc1ccc2c(c1)[C@]1(C(=O)N2)[C@H](c2ccc(O)cc2)N2[C@H](c3ccccc3)[C@H](c3ccccc3)OC(=O)[C@H]2[C@@H]1C(=O)N1CCCCCCC1 | 0.855 |
| CCOC(=O)C[C@H]1[C@H](OC(=O)c2ccc(C(=O)c3ccccc3)cc2)[C@@H](NC(=O)c2ccc(-c3ccccc3)cc2)c2cc(OCCCO)ccc2N1C(=O)c1ccc2ccccc2n1 | 0.206 |
| O=C1[C@H]2[C@H]3[C@H](O)[C@H](O)CC(=NO[C@@H]4O[C@H](CO)[C@@H](O)[C@H](O)[C@H]4O)[C@@H]3CC[C@H]2C(=O)N1Cc1ccccc1 | 1.04 |
| CC(C)(C)N1C(=O)[C@H]2[C@H]3[C@H](O)[C@H](O)CC(=NOCc4ccccc4)[C@@H]3CC[C@H]2C1=O | -1.74 |
| C[C@@H](c1ccccc1)N1C(=O)[C@H]2[C@H]3[C@H](O)C=CC(=O)[C@@H]3CC[C@H]2C1=O | -0.0507 |
| CC(C)(C)N1C(=O)[C@H]2[C@H]3[C@H](O)[C@H](O)CC(=NO[C@@H]4O[C@H](CO)[C@@H](O)[C@H](O)[C@H]4O)[C@@H]3CC[C@H]2C1=O | -0.332 |
| CCOC(=O)NN=C1C[C@@H](O)[C@@H](O)[C@@H]2[C@@H]3C(=O)N(C(C)(C)C)C(=O)[C@@H]3CC[C@@H]12 | -0.119 |
| COC(=O)[C@H](C)NC(=O)CCC1CC(OC(=O)NCCc2ccc(F)cc2)CC2(CCCC(COC(=O)NCCc3ccc(Cl)cc3)O2)O1 (stereo partly specified) | 0.315 |
| COc1ccccc1CN1C(=O)c2ccccc2[C@@H](C(=O)NCC(F)(F)F)[C@@H]1c1ccc(CO)cc1 | 1.06 |
| C[C@H]1Cc2c(-c3ccccc3)nc3c(c2CO1)CN(CCOc1ccccc1)CC3 | -0.33 |
| COCCCNC(=O)[C@@]1(CCS(=O)(=O)c2ccccc2)N=C(c2ccc(OCCCO)cc2)O[C@H]1c1ccccc1 | 1.62 |
| O=C1CCCC2OC12C(O)CCc1ccccc1 (stereo unspecified) | -1.06 |
| COC(=O)CC=C[C@H](C)[C@@H](OCc1ccccc1Br)C(C)C | -0.285 |
| CO[C@H]1COC(=O)[C@@H]2CCCN2C(=O)[C@@H](C)COC(=O)CC=C[C@@H]1C | 0.264 |
| CC(C)=CCCC(C)=CCON=C1[C@H]2CCn3c(=O)n(C)c(=O)n3[C@H]2[C@H](O)[C@@H]2O[C@H]12 | -0.653 |
| CN1C(=O)C2C=CC(C(O)C(c3ccccc3)c3ccccc3)N(NC(=O)OC(C)(C)C)C2C1=O (stereo unspecified) | -0.889 |
| CCOC(=O)CCN1C(=O)[C@H]2[C@H]3[C@H](O)[C@H](O)CC(=NNC(=O)OCc4ccc(OC)cc4)[C@@H]3CC[C@H]2C1=O | -0.54 |
| CC(CCC(=O)OC[C@H]1O[C@H](C#Cc2ccccc2)C=C[C@@H]1Oc1ccc(C)cc1)=NO[C@@H](C)c1cn([C@H](CO)Cc2ccccc2)nn1 | 0.0474 |
